SMILES strings stand for the structures. This is part of a sample that, as a whole, favours compounds with a hit. Of some 83,000 tested, about 20% had one in any assay.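 The test compound was applied at a single concentration to cells in 96-well plates for 48 hours, and percent growth was recorded.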 The source made the active and inactive calls. Rule for the calls: active = growth percent below 10; inactive = the rest.

For one experiment, the system named is SK-MEL-5 melanoma. In words: NCI-60 one-dose screen, 48 h (100 = growth as untreated, 0 = no growth, -100 = all killed). The conditions noted are these: 10 µM unless noted.
Consider `O=C(O)CSCC(=O)Nc1cc(C(F)(F)F)ccc1Cl`, for which the growth was 102% (inactive).
Still for that read-out and setting: for `N=C(N)c1nn(C2OC(CO)C(O)C2O)c2nc[nH]c(=O)c12` (configuration not stated) the value was -97% (active); for `CC(C)C(=O)OCCOc1ccc(C(C)(C)C)cc1`, 102% (inactive).
Same read-out and setting: for `C/C(=N\Nc1ccc([N+](=O)[O-])cc1[N+](=O)[O-])c1ccc(Br)cc1` the value was 100% (inactive); for `O=C(Oc1ccccc1Cl)c1ccc(Cl)cc1Cl`, 102% (inactive).
Same read-out and setting: for `C=C(C)COc1ccc(C(C)(C)C)cc1` the value was 104% (inactive).
Regarding `CCC(C)c1c(N)n(S(=O)(=O)c2ccc(C)cc2)oc1=O` (configuration not stated), the growth was 100% (inactive).
Still for that read-out and setting: for `Nc1ccn(C2CC(N)C(CO)O2)c(=O)n1` (configuration not stated) the value was 83.6% (inactive); for `CN(CCCN(C)CCC1CCCCC1)CCC1CCCCC1`, -100% (active); for `O=S(Cc1ccccc1)/C(=C/NC(=S)Nc1cc(Cl)ccc1Cl)c1ccccc1` (configuration not stated), 102% (inactive).
The same measure, in the same setting: for `CN1CCCN(C(c2ccccc2)c2ccc(Br)cc2)CC1` (configuration not stated) the value was 60.3% (inactive).
For `O=C(Nc1cccc(Cl)c1)c1ccc(Cl)cc1Cl`, the growth is 96.1% (inactive).
Still for that read-out and setting: for `CC(=O)Oc1c(Cl)cccc1-c1ccccc1` the value was 101% (inactive); for `COc1cccc(C(=O)O)c1OC`, 104% (inactive); for `CC(C)C1CCC(C)C(O)C1` (configuration not stated), 105% (inactive).
Regarding `CCCNS(=O)(=O)c1ccc(Cl)cc1`, the growth was 105% (inactive).
On the same count and under the same terms, for `O=C(NCc1ccccc1)c1cccc([N+](=O)[O-])c1` the value was 103% (inactive).
As for `OCCc1ccc(Cl)cc1`, the growth is 103% (inactive).
Consider `C/C(=N\O)c1ccccn1`, for which the growth is 105% (inactive).
In the case of `CC1(C)OC(=O)CC1=O`, the growth was 98.7% (inactive).
Consider `Nc1ncnc2c1ncn2C1OC(CO)C2OC21` (configuration not stated), for which the growth was 101% (inactive).
Regarding `C=CCS(C)(=O)=O`, the growth is 104% (inactive).
On to `Cc1ccc(C2CCCCC2)cc1Br`, for which the growth is 102% (inactive).
Still for that read-out and setting: for `O=S(=O)(O)c1cccnc1` the value was 103% (inactive); for `CCCCOC(=O)c1ccccc1O`, 104% (inactive).

The subject of a further experiment is UACC-62 melanoma. Described as above. The conditions noted are these: 10 µM unless noted.
On to `O=C(O)CSCC(=O)Nc1cc(C(F)(F)F)ccc1Cl`, for which the growth is 99.6% (inactive).
Same read-out and setting: for `OCCNc1ccccc1` the value was 109% (inactive); for `CCC(C)c1c(N)n(S(=O)(=O)c2ccc(C)cc2)oc1=O` (configuration not stated), 101% (inactive).
As to `O=S(Cc1ccccc1)/C(=C/NC(=S)Nc1cc(Cl)ccc1Cl)c1ccccc1` (configuration not stated), the growth is 98.6% (inactive).
Still for that read-out and setting: for `Cc1c(Cl)cccc1N=C=S` the value was 97.4% (inactive); for `CCCC1OC(c2ccco2)OCC1CC` (configuration not stated), 91.7% (inactive); for `OCCOc1ccc(-c2cc(-c3ccccn3)nc(-c3ccccn3)c2)cc1`, -44.8% (active).
Regarding `C/C=C/C1OCC(CC)C(CCC)O1` (configuration not stated), the growth is 101% (inactive).
The same measure, in the same setting: for `COc1cc(CC#N)c([N+](=O)[O-])cc1OC` the value was 99.8% (inactive).
In the case of `CCOC(=O)/C(C)=C\c1ccc(OC)c(OC)c1`, the growth is 101% (inactive).
As to `O=C1C=Cc2ccccc2/C1=C/c1[nH]c(=O)[nH]c1O`, the growth is 24% (inactive).
Still for that read-out and setting: for `Nc1ncnc2c1ncn2C1OC(CO)C2OC21` (configuration not stated) the value was 100% (inactive); for `Cc1ccc2[nH]c3ccccc3c2c1`, 98.4% (inactive); for `Cc1ccc(/C=N/NC(N)=S)s1`, 102% (inactive).
For `O=C(O)c1ccccc1Cc1ccc2c(c1)CCCC2`, the growth was 96.4% (inactive).
For `Nc1cc(F)ccc1[N+](=O)[O-]`, the growth was 101% (inactive).
In the case of `CCOc1ccc(C(=O)O)cc1`, the growth is 104% (inactive).

(Values after PubChem BioAssay (NCI).)
